Values without a mark were called inactive. No rule for the calls is given here.
Biological target: Pantothenate synthetase (Mycobacterium tuberculosis (strain ATCC 25618 / H37Rv)) (UniProt P9WIL5)
Assay: Coupled enzyme confirmation of inhibitors against recombinant Mtb PanC (AID 375);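 also: 0% = full reaction with vehicle and 100% = no enzyme background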
Conditions: coupled enzyme assay; at 10 µM, active compounds read high

Sequence of Pantothenate synthetase (Mycobacterium tuberculosis (strain ATCC 25618 / H37Rv)) (P9WIL5 whole entry, looked up): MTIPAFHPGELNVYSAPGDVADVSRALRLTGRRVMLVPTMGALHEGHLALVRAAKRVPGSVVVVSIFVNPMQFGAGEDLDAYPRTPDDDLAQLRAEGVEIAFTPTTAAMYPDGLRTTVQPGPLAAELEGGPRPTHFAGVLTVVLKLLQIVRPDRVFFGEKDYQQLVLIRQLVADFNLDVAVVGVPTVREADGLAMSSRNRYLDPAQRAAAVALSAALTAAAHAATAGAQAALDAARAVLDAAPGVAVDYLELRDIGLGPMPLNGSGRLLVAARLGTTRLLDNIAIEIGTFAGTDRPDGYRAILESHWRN

SMILES	inhibition [%]
COc1ccc(CN2CC(C(=O)NCc3ccccn3)CC2=O)cc1 (configuration not stated)	5
O=C(Cn1c(=O)[nH]n(-c2ccccc2)c1=O)N1CCCc2ccccc21	0
CC1(C)O[C@@H]2C[C@H]3[C@@H]4C[C@H](F)C5=CC(=O)C=C[C@]5(C)[C@@]4(F)[C@@H](O)C[C@]3(C)[C@]2(C(=O)CO)O1	1
CCCOc1cccc(C(=O)N(Cc2ccco2)C2CCS(=O)(=O)C2)c1 (configuration not stated)	0
COC(=O)C(NC(C)=O)(Nc1ccccn1)C(F)(F)F (configuration not stated)	1
Cc1cc(Nc2ccccc2)n(-c2ccccc2)n1	3
CCN(c1cccc(C(F)(F)F)c1)S(=O)(=O)c1ccc2c(c1)CCN2C(=O)C1CC1	3
Cc1[nH]c(=O)[nH]c(=O)c1S(=O)(=O)N(C)Cc1ccccc1	0
C=CCn1c(N)c(C(=O)NCCC2=CCCCC2)sc1=S	0
O=C(O)c1ccc2noc(-c3ccccc3)c2c1	0
Cc1cc(=O)n2nc(N3CCCC(C(=O)N4CCN(C)CC4)C3)sc2n1 (configuration not stated)	1
CC(c1ccccc1)n1cnc2ccccc21 (configuration not stated)	0
O=C(O)CCc1ccc(-c2ccccc2)n1CC(=O)O	0
CCCS(=O)(=O)N1CCN(C(=O)CCC2CCCC2)CC1	0
Cc1ccc(S(=O)(=O)N(CC(=O)NCc2ccco2)Cc2ccccc2F)cc1	0
Cc1ccc(C(=O)NC2CC3CCCC(C2)N3C(=O)NC2CCCCC2)cc1 (configuration not stated)	8
Cc1cccc(N2CN=c3s/c(=C\c4ccncc4)c(=O)n3C2)c1	6
Cc1ccc(-c2nnc(-c3cccc(Br)c3)o2)cc1	0
CN1CC=C2C(C#N)=C(N)C(C#N)(C#N)[C@H](c3cccc(Cl)c3)C2C1 (some centres not stated)	0
CCOC(=O)c1ccc(NC(=O)CSCc2ccco2)cc1	0
O=C(O)c1cnn2c1NC(c1ccc(F)cc1)CC2C(F)(F)F (configuration not stated)	2
CCOC(=O)c1sc(C)c2c(=O)n(CC)nnc12	0
O=C(c1ccco1)N1CCN(c2ccc(Cl)cc2)CC1	5
CCN(CC)CCCNC1CCS(=O)(=O)C1 (configuration not stated)	1
COCCN(C(=O)c1csnn1)C(C(=O)NC1CCCCC1)c1cccs1 (configuration not stated)	2
CCOc1ccccc1C1CC(=O)NC(SCC)=C1C#N (configuration not stated)	0

SMILES	inhibition [%]
O=C(NCCCN1CCN(c2cccc(Cl)c2)CC1)c1ccc(N2CCCC2=O)cc1	1
CCn1c2ccccc2c2cc(NC(=O)CSc3nnc(C4CC4)n3Cc3ccco3)ccc21	1
CCOC(=O)N1CCN(Cc2nc3c(c(=O)n(C)c(=O)n3C)n2Cc2ccccc2)CC1	0
CC(=O)N=c1sc(S(N)(=O)=O)nn1C	0
Cc1ccccc1NC(=O)CN1CCC(NC(=O)Nc2ccccc2)CC1	4
c1ccc2[nH]c(-c3cscn3)nc2c1	0
COc1ccc(Nc2ncc3c(n2)CC(c2ccc(OC)cc2)CC3=O)cc1 (configuration not stated)	3
Cc1cc(C)c2ccc(N)nc2c1O	0
COc1ccccc1-n1c(SCC(N)=O)nnc1-c1ccccc1	0
CCOC(=O)N1CCN(c2cc3nccnc3cc2F)CC1	6
C=CCN(CC=C)C(=O)CN1C(=O)c2ccccc2C1=O	0
O=C1CCCN1CCCNc1ncnc2c1[nH]c1ccc(Cl)cc12	9
COc1ccccc1C(=O)OCn1nnc2ccccc2c1=O	0
Cc1cc(C(C)(C)C)cc(C)c1CC1=NCCN1	0
Cc1csc(NC(=O)CSc2nsc(SCC(=O)Nc3nc(C)cs3)c2C#N)n1	2
CC(C)(C)C1CCc2[nH]nc(C(=O)O)c2C1 (configuration not stated)	5
O=c1c2cnn(-c3ccccc3)c2ncn1/N=C/c1ccncc1	5
Cc1cn2c(-c3ccc(Cl)cc3)nnc2s1	0
CC(=O)Oc1ccc(C(c2ccc(OC(C)=O)cc2)c2ccccn2)cc1	0
COC(=O)Cc1cc(=O)n(-c2ccccc2)[nH]1	0
CCOC(=O)C1CCN(C(=O)CSc2cc(=O)n(CC)c3ccccc23)CC1	4
COc1ccc(C(=O)N2CCN(C(=O)c3ccco3)CC2)cc1OC	4
Cc1nc2sc3c(c2c(=O)o1)CCC3	2
CC1CN(C2CCCCC2)c2nc3c(c(=O)[nH]c(=O)n3C)n2C1 (configuration not stated)	2
COc1ccccc1N1CCN(C(=O)C(Cc2ccccc2)NC(=O)C2CCCCC2)CC1 (configuration not stated)	5
CC(NC(=O)c1ccccc1NC(=O)c1ccco1)C(=O)O (configuration not stated)	0

SMILES	inhibition [%]
CCOc1ccc(N(CC(=O)NC2CCCC(C)C2C)S(=O)(=O)c2c(C)noc2C)cc1 (configuration not stated)	2
CCOC(=O)c1ccccc1NC(=O)Cn1cnc2c(cnn2-c2ccc(OC)cc2)c1=O	0
O=c1[nH]cnc2c1nc(SCc1ccccc1)n2C1OC(CO)C(O)C1O (configuration not stated)	0
COc1ccc2ccccc2c1CN1CCCC(CO)C1 (configuration not stated)	0
COc1cccc(NC(=O)c2ccccc2NS(C)(=O)=O)c1	0
O=C(Nc1nc(-c2ccc(S(=O)(=O)N3CCCCCC3)cc2)cs1)c1cccs1	0
Cc1cc(C(=O)NCCN2CCN(c3cccc(Cl)c3)CC2)n(-c2ccccc2)n1	0
Cc1ccc(C(=O)OCC(=O)Nc2ccc3c(c2)OCO3)o1	4
Cc1cc(C)c2nc(C(F)(F)F)nc(NCCCN3CCCC3=O)c2c1	0
COc1cc(C(=O)Nc2cc(Cl)ccc2C)c(-n2cnnn2)cc1OC	9
COc1ccc(C2C3=C(OC(C)=O)c4ccccc4C3=Nc3c2c(=O)n(C)c(=O)n3C)cc1 (configuration not stated)	2
N#Cc1nc(COc2ccc(Br)cc2)oc1N1CCCC1	16
CCN(CC)CCOc1cccc(C(C)C)c1	4
O=C1CN(C(=O)COC(=O)c2ccccc2NC(=O)c2ccco2)c2ccccc2N1	0
O=C(CCn1c(=O)sc2ccccc21)Nc1cccnc1	6
CCCOc1ccc(N2C(=O)CC(NCCCN3CCC(C(N)=O)CC3)C2=O)cc1 (configuration not stated)	4
CCC(C)NC(=O)C1(C)CCC(=O)N1Cc1ccccc1OC (configuration not stated)	10
O=S(=O)(c1ccc2c(c1)OCCO2)N1CCN(Cc2ccc3c(c2)OCO3)CC1	4
COC(=O)C1C(=O)c2c([nH]c(C(=O)OCCOC(C)C)c2C)CC1C (configuration not stated)	0
COc1ccccc1N1CCN(CC(O)COc2cccc3ccccc23)CC1 (configuration not stated)	3
CC12CN3CC(C)(CN(C1)C3c1ccc(Br)cc1)C2 (configuration not stated)	0
CCOc1cc(N2CCOCC2)c(OCC)cc1NC(=O)COC(=O)CCc1c[nH]c2ccccc12	0
COc1ccc(S(=O)(=O)NCCSCc2ccco2)cc1Cl	0
CCCc1cc(=O)[nH]c(SCc2ccccc2)n1	0
COC(=O)c1ccccc1NS(=O)(=O)c1ccc(F)cc1	0
CC1(C)CC(=O)c2sc(NS(C)(=O)=O)nc2C1	0

SMILES	inhibition [%]
Cc1ccnc(NS(=O)(=O)c2ccc(NC(=O)Cc3cccs3)cc2)n1	3
Cc1ccc(C)c(S(=O)(=O)NCc2cccnc2)c1	7
Cc1noc(C)c1C(=O)OCC(=O)Nc1ccccc1C(=O)NC(C)c1ccccc1 (configuration not stated)	14
CCOC(=O)CSc1nnc(NC(=O)c2cccc(S(=O)(=O)N3CCCCC3)c2)s1	5
Cc1[nH]c2ccccc2c1Cc1nnc(SCC(=O)NCc2ccco2)o1	1
CCCCCCc1ccc(-c2ncc(N)cn2)cc1	0
COc1cc2c(C#N)c(N3CCOCC3)nc(N)c2c(N)n1	0
CC(C)(C)NC(=O)CN(Cc1cccs1)C(=O)c1csnn1	0
Nn1c(SCC(=O)Nc2ccc(S(=O)(=O)N3CCCC3)cc2)nnc1C(F)(F)F	0
Cc1cc(-n2c(C)cc(C(=O)CSc3nnnn3-c3ccc(Cl)cc3)c2C)no1	7
COc1ccccc1-n1cnc(N)c1C(C)=O	0
COc1ccc(N2CCC(CNS(=O)(=O)c3cccc(C(F)(F)F)c3)C2)cc1 (configuration not stated)	5
COc1cccc(OC)c1OCCN1CCN(C(=O)c2ccco2)CC1	0
O=C1CCc2cc(S(=O)(=O)N3CCC(C(=O)NCc4ccccn4)CC3)ccc2N1	0
CC[C@H]1CN2CCc3cc(OC)c(OC)cc3[C@@H]2C[C@@H]1C[C@H]1NCCc2cc(OC)c(OC)cc21	0
Cc1onc(-c2c(F)cccc2Cl)c1C(=O)Nc1nc2c(s1)CCCC2	0
CC(=O)N1C(=O)c2cccc3cccc(c23)C(=O)N1C(C)=O	0
Cc1cc(NC(=O)CCC(=O)N(CC(=O)NC2CCCC2)Cc2ccc(F)cc2)no1	0
CCOC(=O)N1CCN(Cc2nc3c(c(=O)[nH]c(=O)n3C)n2Cc2cc(C)ccc2C)CC1	0
O=C1CC(N2CCN(c3ccc(Cl)c(Cl)c3)CC2)C(=O)N1 (configuration not stated)	0
CSc1oc(-c2ccccc2)nc1S(=O)(=O)c1ccc(F)cc1	0
CCOC(=O)Cn1nnc(-c2ccc(SC)cc2)n1	0
C=CCNC(=O)CNS(=O)(=O)c1ccc(F)cc1	2
Cc1onc(-c2c(Cl)cccc2Cl)c1C(N)=O	0
